Here are results for 67 compounds from PubChem BioAssay AID588342 (National Center for Advancing Translational Sciences (NCATS), 2011).

Screen size: about 360,000 compounds; about 25,000 (6.9%) were called active. Inconclusive results (about 9%) are left out. Calls follow the shape of the dose curve; as a rule, active = well fitted inhibition curve with a large enough effect; inconclusive = small, poorly fitted or top-dose-only effect; inactive = flat fitted curve, though single readings scatter. The list comes from a sample in which actives are over-represented; it also holds similar structures and randomly drawn compounds. A call without a number means that no potency is given here.
Potency is read from the fitted curve at half-maximal effect.

The target of this experiment is Luciferin 4-monooxygenase (Photinus pyralis) (UniProt P08659). In words: qHTS profiling assay for firefly luciferase inhibitor/activator using purifed enzyme and Km concentrations of substrates (counterscreen for miR-21 project). Also: nearly all actives have a fitted effect of over 55% in size. The following applies: purified FLuc, luminescence inhibition; series mostly up to 57.5 µM. Summed up: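 Biochemical qHTS of compounds, final roughly 60 µM downward over six points, against 10 nM purified firefly luciferase using Km concentrations of substrates (10 uM D-luciferin, 10 uM ATP) in Tris acetate pH 7.5 buffer; luminescence output.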
Luciferin 4-monooxygenase (Photinus pyralis), sequence (P08659 whole entry, looked up): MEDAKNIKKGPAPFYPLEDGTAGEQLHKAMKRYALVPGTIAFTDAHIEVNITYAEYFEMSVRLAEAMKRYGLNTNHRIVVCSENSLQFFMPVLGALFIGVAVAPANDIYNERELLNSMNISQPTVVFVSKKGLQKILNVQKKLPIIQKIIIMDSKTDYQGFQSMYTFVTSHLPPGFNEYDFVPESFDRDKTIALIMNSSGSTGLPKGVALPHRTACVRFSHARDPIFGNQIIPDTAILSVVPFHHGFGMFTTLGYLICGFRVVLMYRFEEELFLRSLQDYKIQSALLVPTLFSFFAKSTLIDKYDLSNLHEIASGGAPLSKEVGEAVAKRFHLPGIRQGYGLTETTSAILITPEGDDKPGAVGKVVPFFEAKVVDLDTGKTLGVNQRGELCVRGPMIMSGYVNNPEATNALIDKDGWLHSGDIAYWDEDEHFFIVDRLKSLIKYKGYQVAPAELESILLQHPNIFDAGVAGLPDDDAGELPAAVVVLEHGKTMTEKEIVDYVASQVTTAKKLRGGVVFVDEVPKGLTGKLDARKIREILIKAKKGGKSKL
As to `COc1ccc(C(=O)NC2CC2)cc1OC1CCN(Cc2cnn(C)c2)CC1`, the Potency result is “inactive”.

Turning to `O=c1c2cccnc2n(Cc2cccc(F)c2)c(=O)n1Cc1ccccc1Cl`, the Potency entry was “inactive”.

Turning to `C/C(N)=C(/C#N)C(=O)COC(=O)CNS(=O)(=O)c1ccc(C)cc1`, the Potency result is “inactive”.

Regarding `O=C(Nc1n[nH]c(C(F)(F)F)n1)c1cccs1`, the Potency entry was “inactive”.

For the compound `O=C(Nc1ccccc1)N1CCC(C(=O)N2CCN(Cc3ccccc3)CC2)CC1`, the Potency entry was “inactive”.

As to `Cc1ccccc1NC(=O)Cn1c(=O)n(CCCCC(=O)NCc2ccccc2Cl)c(=O)c2ccccc21`, the Potency entry is “inactive”.

For the compound `COc1ccc(/C=C/C(=O)Nc2ccc(C)cc2)cc1S(=O)(=O)N1CCOCC1`, the Potency entry was “inactive”.

Regarding `COc1cc2c(cc1OC)CN(C(C)C(=O)Nc1cccc(S(=O)(=O)N3CCOCC3)c1)CC2` (configuration not stated), the Potency result is “inactive”.

With `Cc1ccc(C)c(NC(=O)COC(=O)CSc2ccccc2)c1`, the Potency result is “inactive”.

Turning to `Cc1csc(SCC(=O)N(c2ccccc2)C(C)C)n1`, the Potency entry is “inactive”.

With `Cc1cccc(N2CCN(C(=O)c3cnc(N4CCCC4)nc3C)CC2)c1C`, the Potency entry was “inactive”.

On to `CCc1nc2ccc(C(=O)N3CCN(c4cc(Cl)ccc4C)CC3)cc2nc1CC`, for which the Potency entry is “inactive”.

On to `Cc1ccccc1C(=O)Nc1cc(C)c(O)c(-c2nc3ccccc3o2)c1`, for which the Potency entry was “inactive”.

For the compound `CCN(CC)c1ccc(C(=O)c2cnc(/N=C/N(C)C)s2)cc1`, the Potency is 16.9 µM (active).

On to `CC(=O)Nc1ccc(NC(=O)c2cc3sccc3n2Cc2ccc(F)cc2)cc1`, for which the Potency result is “inactive”.

As for `CCOc1ccc(NC(=O)c2cccc3c2C(=O)N(CC2CCCO2)C3)cc1` (configuration not stated), the Potency was 8.49 µM (active).

As for `CCn1c(SCC(=O)Nc2nc3ccc(OC)cc3s2)nnc1-c1ccoc1C`, the Potency was 10.7 µM (active).

On to `Cc1nnc2n1N=C(c1ccccc1)CS2`, for which the Potency entry is “inactive”.

Regarding `COc1ccccc1N1CCN(C(CNC(=O)C(=O)NCc2ccc(C)cc2)c2cccnc2)CC1` (configuration not stated), the Potency result is “inactive”.

For the compound `O=C(Nc1ccccc1C(=O)NCC1CCCO1)c1ccccc1F` (configuration not stated), the Potency entry is “inactive”.

`O=C(NNC(=O)c1cccc(S(=O)(=O)Nc2ccc(Cl)cc2)c1)c1ccc(=O)[nH]c1`: the Potency entry was “inactive”.

Take `COc1ccc(N2CCN(S(=O)(=O)CCNC(=O)C(c3ccccc3)c3ccccc3)CC2)cc1`: the Potency entry was “inactive”.

Regarding `Cc1noc(C)c1COc1cccc(C(=O)Nc2cccnc2)c1`, the Potency result is “inactive”.

For `Cc1cccc(NC(=O)c2ccc3nsnc3c2)c1C`, the Potency entry was “inactive”.

`Cc1ccc(N/C=C/C(=O)c2ccccc2)cc1C`: the Potency is 0.151 µM (active).

On to `Cc1cc(C(=O)COC(=O)CCCN2C(=O)c3ccccc3C2=O)c(C)n1C`, for which the Potency was 23.9 µM (active).

Consider `Cc1ccc2nc(N3CCN(c4cccc(Cl)c4)CC3)c3nnnn3c2c1`, for which the Potency entry is “inactive”.

On to `CCC(=O)Nc1cccc(-c2nc3cc(C)ccc3o2)c1`, for which the Potency is 2.69 µM (active).

For `O=C(NC1CCCC1)C(NS(=O)(=O)c1ccc(Br)s1)c1ccccc1` (configuration not stated), the Potency result is “inactive”.

On to `CC(C)CN(C(=O)c1ccc2c(c1)OCO2)C1CCS(=O)(=O)C1` (configuration not stated), for which the Potency entry was “inactive”.

Take `Cc1cccc(NC(=O)Nc2cccc(Oc3c(F)c(F)c(F)c(F)c3F)c2)c1`: the Potency entry was “inactive”.

On to `CC(=O)Nc1ccc(NC(=O)COC(=O)c2ccccc2C(=O)c2ccccc2)cc1`, for which the Potency entry was “inactive”.

Consider `Cc1nn(Cc2ccc(Cl)cc2)c(Cl)c1/C=N/NC(=O)CNc1ccccc1F`, for which the Potency result is “inactive”.

On to `CC1CCc2noc(NC(=O)c3ccc([N+](=O)[O-])cc3)c2C1` (configuration not stated), for which the Potency entry was “inactive”.

For the compound `O=C(c1c(Cl)nc2sccn12)N1CCCc2ccccc21`, the Potency entry is “inactive”.

As for `CN(C)CCCN(C(=O)c1ccc(S(=O)(=O)N2CCCCCC2)cc1)c1nc2cc3c(cc2s1)OCCO3`, the Potency result is “inactive”.

Regarding `CCc1ccccc1OCC(=O)Nc1ccc(C)c(S(=O)(=O)N2CCCCCC2)c1`, the Potency result was “inactive”.

For `CCOc1ccc(NC(=O)CC2C(=O)N(c3cccc(OC)c3)C(=O)N2C2CCCCC2)cc1` (configuration not stated), the Potency entry was “inactive”.

As to `O=C(Nc1nnc(-c2ccccc2)o1)c1cc(-c2cccs2)nc2ccccc12`, the Potency was 19 µM (active).

For the compound `c1ccc(-c2cn3c(n2)CCc2ccc4cccnc4c2-3)cc1`, the Potency is 10.7 µM (active).

On to `CCOC(=O)c1cccc(NS(=O)(=O)c2cn(C)c(C)n2)c1`, for which the Potency entry was “inactive”.

Turning to `COc1cccc(N(CC(=O)NC2CCCC2)C(=O)Cn2nnc(-c3ccc(C)o3)n2)c1`, the Potency result is “inactive”.

Regarding `CCOc1ccc(C2C(C(=O)Nc3ccc(Cl)cc3)=C(C)Nc3nc(C(F)(F)F)nn32)cc1` (configuration not stated), the Potency result is “inactive”.

As for `CC(=O)NC(=S)Nc1ccc(NC(=O)c2cccnc2)cc1`, the Potency result was “inactive”.

With `Oc1ccc(C2Nc3cccc4cccc(c34)N2)cc1`, the Potency is 16.9 µM (active).

As for `COc1cc(OC)cc(C(=O)NCCSCc2ccco2)c1`, the Potency entry is “inactive”.

Regarding `CCN1CCN(c2nc(Nc3cccc(F)c3)nc(N)c2[N+](=O)[O-])CC1`, the Potency entry was “inactive”.

Turning to `COc1cc(-c2noc(C3CCCN(S(=O)(=O)c4cccc(Cl)c4)C3)n2)cc(OC)c1OC` (configuration not stated), the Potency result is “inactive”.

On to `CC(=O)NC(CC(=O)Nc1nc(-c2ccccc2)c(C(C)=O)s1)c1ccccc1` (configuration not stated), for which the Potency result is “inactive”.

`O=C(NCCC1=CCCCC1)c1ccc2c(c1)N(Cc1ccccc1F)C(=O)c1ccccc1S2(=O)=O`: the Potency entry was “inactive”.

For `COc1ccc(-c2nnn(Cc3nc(N)nc(N4CCCCC4)n3)n2)cc1`, the Potency entry was “inactive”.

With `CCOC(=O)c1sc(NC(=O)CSc2n[nH]c(CC)n2)nc1C`, the Potency result is “inactive”.

Regarding `COc1ccccc1CNc1nc2ccc(Cl)cc2n2cnnc12`, the Potency entry is “inactive”.

On to `CC(C)Cn1c(C2CC(=O)N(c3ccccc3Cl)C2)nc2ccccc21` (configuration not stated), for which the Potency result was “inactive”.

For the compound `O=Cc1ccc(OCc2cn3ccccc3n2)cc1`, the Potency is 12 µM (active).

With `O=C(NC(=O)c1ccccc1N1CCCCC1)Nc1ccc(Br)cc1`, the Potency result is “inactive”.

`Oc1ccc(N=Cc2sc3ccccc3c2Cl)cc1`: the Potency is 5.36 µM (active).

Turning to `CCOC(=O)c1c(S(=O)(=O)N2CCCC(C(=O)NCc3cccc(C)c3)C2)c(C)n(C)c1C` (configuration not stated), the Potency entry is “inactive”.

Turning to `Cc1cc(C)c(NC(=O)c2oc3ccccc3c2COc2ccccc2)c(C)c1`, the Potency entry was “inactive”.

Take `COc1cc(OC)cc(C(=O)NCC(=O)OCc2csc(-c3ccccc3)n2)c1`: the Potency result was “inactive”.

As to `N#Cc1nc(Cc2cccc3ccccc23)oc1NCc1ccc2c(c1)OCO2`, the Potency entry is “inactive”.

In the case of `O=S(=O)(N1CCCCC1)N1CCNCC1`, the Potency entry was “inactive”.

With `COc1ccc(NC(=S)N2CCc3cc(OC)c(OC)cc3C2)cc1`, the Potency entry was “inactive”.

For the compound `Cc1nc(-c2ccc(F)cc2)c(CC(=O)N(C)CC(=O)Nc2c(C)cccc2C)s1`, the Potency entry was “inactive”.

In the case of `Cc1ccc(Cl)cc1N1CCN(C(=O)C2CCC(CNS(=O)(=O)c3cccs3)CC2)CC1` (configuration not stated), the Potency entry was “inactive”.

On to `CN1C(=O)/C(=C\c2ccc(-c3ccccc3)o2)SC1=S`, for which the Potency was 2.39 µM (active).

For the compound `Fc1cccc(Cl)c1CSc1ccc(-c2ccco2)nn1`, the Potency was 13.5 µM (active).
